Molecules are shown by their SMILES. The source made the active and inactive calls.

Assay [1] is described as follows: binders of probe aFSTL3 on microarray, primary screen, stem cell growth factor project, biochemical, small-molecule microarray, fluorescence 635/667 (AID 1064).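 Also: measures binding of the biotinylated anti-FSTL3 antibody to printed compounds.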 Particulars: higher = more signal.
Assay [2] in a line: binders from COS7 lysate, DM2A8 probe, primary screen, torsin A project, cell lysate, small-molecule microarray, fluorescence 635/667 (AID 1065). Particulars: higher = more signal, COS7 lysate expressing mutant human TOR1A.
Assay [3] in a line: binders of probe aFGF2 on microarray, primary screen, stem cell growth factor project, biochemical, small-molecule microarray, fluorescence 635/667 (AID 1067).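 Also: measures binding of biotinylated aFGF2 protein to printed compounds on slides; z-score merges feature fluorescence and signal-to-noise across triplicate slides.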 As to conditions: higher = more signal.
The nature of assay [4]: binders of probe aFGF10 on microarray, primary screen, stem cell growth factor project, biochemical, small-molecule microarray, fluorescence 635/667 (AID 1071).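 Also: score merges 667 nm spot intensity and signal to noise from triplicate slides.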 Particulars: higher = more signal.
Assay [5] has as its target Neurogenic locus notch homolog protein 2 (Homo sapiens) (UniProt Q04721). The assay is described as follows: Notch2 binders on small-molecule microarrays, primary screen, biochemical, small-molecule microarray, 635 nm fluorescence, stem cell growth factors (AID 1073). Particulars: Notch2 binding, higher = more signal.
Assay [6] concerns the target Pro-neuregulin-1, membrane-bound isoform (Homo sapiens) (UniProt Q02297). The assay is described as follows: NRG1 binders on small-molecule microarrays, primary screen, psychiatric disease protein project, biochemical, small-molecule microarray, fluorescence 635/667 (AID 1075).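 Also: score combines 667 nm spot fluorescence with signal to noise.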 As to conditions: NRG1 binding, 635 nm fluorescence, higher = more signal.
Assay [7] concerns Neuregulin-1 EGF-like domain. The assay can be described thus: binders of neuregulin-1 EGF-like domain, primary screen, biochemical, small-molecule microarray, 635 nm fluorescence (AID 1081).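 Also: binding of the protein to compounds printed on small-molecule microarray slides.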 Particulars: small-molecule microarray binding, higher = more signal.
Assay [8] can be described thus: FRG1 promoter luciferase signal modulators, primary screen, FRG1 inhibition for FSHD, cell-based, C2C12 myotubes, firefly/Renilla luciferase, luminescence (AID 1084). Particulars: higher = more signal, called active from +8 up or from −8 down.
The nature of assay [9]: binders of probe aFST on microarray, primary screen, stem cell growth factor project, biochemical, small-molecule microarray, fluorescence 635/667 (AID 1086).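 Also: score merges 667 nm fluorescence with signal-to-noise of each printed compound spot.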 Particulars: higher = more signal.
A short description of assay [10]: binders of probe aHhip on microarray, primary screen, stem cell growth factor project, biochemical, small-molecule microarray, fluorescence 635/667 (AID 1087).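 Also: score merges spot fluorescence at 667nm with spot signal to noise ratio.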 Particulars: higher = more signal.
For assay [11], the system named is PRMT1 (protein arginine N-methyltransferase 1). The assay is described as follows: PRMT1 binders on small-molecule microarrays, primary screen, biochemical, small-molecule microarray, 635 nm fluorescence (AID 1088).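 Also: binding of Prmt1 protein to compounds spotted on small-molecule microarray slides.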 As to conditions: small-molecule microarray binding, higher = more signal.
A short description of assay [12]: yeast growth modulation, basal conditions, primary screen, YJM789 clinical isolate, OD600, 24 h (AID 1089).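 Also: growth of clinical yeast isolate S. cerevisiae YJM 789 seeded 1000 cells per well; test concentration not given here.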 Particulars: S. cerevisiae YJM789 growth, higher = more signal, called active from +8 up or from −8 down.
A short description of assay [13]: fission yeast growth modulation, primary screen, strain 972, OD600, 24 h, no modulator (AID 1090).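 Also: basal condition with compound alone and no growth modifier present; test concentration not given here.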 As to conditions: S. pombe 972 growth, higher = more signal, called active from +8 up or from −8 down.
Assay [14] in a line: S. cerevisiae growth modulation with rapamycin, primary screen, strain BY4716, OD600, 96 h (AID 1091). Also: test concentration not given here. As to conditions: higher = more signal, called active from +8 up or from −8 down.
Assay [15] deals with Torsin-1A-interacting protein 2 (Homo sapiens) (UniProt Q8NFQ8). The assay is described as follows: LULL1 binders on small-molecule microarray, primary screen, cell lysate, human LULL1 lysate, 635/667 nm fluorescence (AID 1092).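 Also: probe is lysate of COS7 cells overexpressing human LULL1; score merges per-feature 667 nm fluorescence with signal-to-noise.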 As to conditions: hLULL1 lysate binding, 635 nm fluorescence, higher = more signal.
The nature of assay [16]: E. coli growth modulation, two-sided OD650, primary screen, E. coli filamentation project, strain DRC41, 24 h (AID 1093).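 Also: MC1000 strain lacking acrAB efflux and sulA so SOS filamentation is blocked; test concentration not given here.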 Particulars: OD650, 24 h, higher = more signal, called active from +8 up or from −8 down.
Assay [17] can be described thus: small-molecule microarray binders of probe aLefty2, primary screen, biochemical, biotinylated probe, 635/667 nm fluorescence (AID 1094).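 Also: score merges spot fluorescence near 667 nm with spot signal-to-noise ratio.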 As to conditions: higher = more signal.
The subject of assay [18] is Noggin (protein binding on small-molecule microarray). The assay is described as follows: Noggin binders on small-molecule microarray, primary screen, biochemical, 635/667 nm fluorescence (AID 1095).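 Also: score merges 667 nm feature fluorescence with signal to noise over triplicate slides.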 As to conditions: 635 nm fluorescence, higher = more signal.
Assay [19] addresses Neurogenic locus notch homolog protein 3 (Homo sapiens) (UniProt Q9UM47). The assay can be described thus: NOTCH3 binders on small-molecule microarray, primary screen, biochemical, 635/667 nm fluorescence (AID 1096). As to conditions: NOTCH3 binding, 635 nm fluorescence, higher = more signal.
Assay [20] can be described thus: small-molecule microarray binders of probe aEGFR, primary screen, biochemical, biotinylated probe, 635/667 nm fluorescence (AID 1097).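 Also: probe is a biotinylated anti-EGFR antibody binding compounds printed on slides; score combines fluorescence near 667 nm and signal to noise of each spot.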 As to conditions: higher = more signal.

Sequence of Neurogenic locus notch homolog protein 3 (Homo sapiens) (Q9UM47 whole entry, looked up): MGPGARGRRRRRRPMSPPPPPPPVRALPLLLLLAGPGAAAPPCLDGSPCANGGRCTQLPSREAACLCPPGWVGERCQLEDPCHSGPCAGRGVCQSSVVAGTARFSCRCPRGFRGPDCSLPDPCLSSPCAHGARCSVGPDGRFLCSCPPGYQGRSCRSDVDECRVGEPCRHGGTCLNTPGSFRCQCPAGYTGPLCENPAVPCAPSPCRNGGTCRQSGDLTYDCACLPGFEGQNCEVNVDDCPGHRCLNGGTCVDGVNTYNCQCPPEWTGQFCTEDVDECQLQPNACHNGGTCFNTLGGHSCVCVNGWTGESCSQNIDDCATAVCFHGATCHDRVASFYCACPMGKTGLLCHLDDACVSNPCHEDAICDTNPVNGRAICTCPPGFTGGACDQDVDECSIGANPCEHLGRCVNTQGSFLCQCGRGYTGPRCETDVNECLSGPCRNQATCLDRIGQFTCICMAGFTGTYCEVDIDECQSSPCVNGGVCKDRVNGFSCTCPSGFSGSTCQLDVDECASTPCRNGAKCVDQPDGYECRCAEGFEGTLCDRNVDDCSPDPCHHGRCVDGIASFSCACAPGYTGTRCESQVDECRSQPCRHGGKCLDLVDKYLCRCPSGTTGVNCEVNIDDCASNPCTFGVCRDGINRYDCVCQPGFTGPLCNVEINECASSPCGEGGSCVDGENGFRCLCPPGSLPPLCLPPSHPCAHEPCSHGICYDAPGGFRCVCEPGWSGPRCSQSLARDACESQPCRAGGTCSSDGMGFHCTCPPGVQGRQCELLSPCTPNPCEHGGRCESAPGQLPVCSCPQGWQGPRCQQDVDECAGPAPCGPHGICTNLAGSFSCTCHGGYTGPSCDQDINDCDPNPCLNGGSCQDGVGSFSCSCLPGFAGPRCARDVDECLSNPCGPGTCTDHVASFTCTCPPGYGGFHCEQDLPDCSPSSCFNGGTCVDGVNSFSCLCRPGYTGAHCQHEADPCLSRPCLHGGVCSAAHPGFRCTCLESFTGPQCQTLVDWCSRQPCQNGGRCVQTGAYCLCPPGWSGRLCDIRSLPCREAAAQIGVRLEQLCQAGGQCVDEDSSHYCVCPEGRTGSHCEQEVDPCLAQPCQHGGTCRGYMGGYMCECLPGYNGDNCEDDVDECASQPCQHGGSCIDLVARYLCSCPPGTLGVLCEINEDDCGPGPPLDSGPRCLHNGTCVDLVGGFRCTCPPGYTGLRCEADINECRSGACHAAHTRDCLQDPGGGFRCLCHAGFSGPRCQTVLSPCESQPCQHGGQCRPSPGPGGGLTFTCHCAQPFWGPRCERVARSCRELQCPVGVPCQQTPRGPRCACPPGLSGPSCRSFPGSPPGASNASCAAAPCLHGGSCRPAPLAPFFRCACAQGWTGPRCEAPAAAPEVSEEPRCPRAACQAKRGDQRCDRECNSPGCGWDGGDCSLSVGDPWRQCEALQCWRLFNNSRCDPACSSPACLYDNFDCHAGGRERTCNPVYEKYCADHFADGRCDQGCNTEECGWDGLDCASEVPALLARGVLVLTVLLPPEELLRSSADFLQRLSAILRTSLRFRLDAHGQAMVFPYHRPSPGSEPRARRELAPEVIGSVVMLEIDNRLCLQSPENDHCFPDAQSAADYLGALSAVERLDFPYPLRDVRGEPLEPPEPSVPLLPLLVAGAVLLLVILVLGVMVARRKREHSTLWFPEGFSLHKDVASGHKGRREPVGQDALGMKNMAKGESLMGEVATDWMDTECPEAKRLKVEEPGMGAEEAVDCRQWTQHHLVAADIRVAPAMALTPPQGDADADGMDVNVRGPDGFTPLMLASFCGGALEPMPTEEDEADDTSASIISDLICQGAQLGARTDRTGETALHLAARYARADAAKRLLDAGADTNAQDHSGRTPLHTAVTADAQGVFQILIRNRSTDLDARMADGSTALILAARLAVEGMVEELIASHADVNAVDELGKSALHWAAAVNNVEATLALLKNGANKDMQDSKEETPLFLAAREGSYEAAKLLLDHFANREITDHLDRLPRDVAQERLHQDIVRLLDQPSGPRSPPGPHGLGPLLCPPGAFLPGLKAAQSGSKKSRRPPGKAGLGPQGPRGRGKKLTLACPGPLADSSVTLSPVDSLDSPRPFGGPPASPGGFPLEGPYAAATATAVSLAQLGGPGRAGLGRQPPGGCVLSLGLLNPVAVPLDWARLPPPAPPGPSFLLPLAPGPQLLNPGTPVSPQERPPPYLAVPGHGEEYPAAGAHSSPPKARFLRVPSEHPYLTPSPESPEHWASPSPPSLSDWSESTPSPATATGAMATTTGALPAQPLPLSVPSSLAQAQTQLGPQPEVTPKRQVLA
Sequence of Pro-neuregulin-1, membrane-bound isoform (Homo sapiens) (Q02297 whole entry, looked up, the tested form may be a part, canonical isoform): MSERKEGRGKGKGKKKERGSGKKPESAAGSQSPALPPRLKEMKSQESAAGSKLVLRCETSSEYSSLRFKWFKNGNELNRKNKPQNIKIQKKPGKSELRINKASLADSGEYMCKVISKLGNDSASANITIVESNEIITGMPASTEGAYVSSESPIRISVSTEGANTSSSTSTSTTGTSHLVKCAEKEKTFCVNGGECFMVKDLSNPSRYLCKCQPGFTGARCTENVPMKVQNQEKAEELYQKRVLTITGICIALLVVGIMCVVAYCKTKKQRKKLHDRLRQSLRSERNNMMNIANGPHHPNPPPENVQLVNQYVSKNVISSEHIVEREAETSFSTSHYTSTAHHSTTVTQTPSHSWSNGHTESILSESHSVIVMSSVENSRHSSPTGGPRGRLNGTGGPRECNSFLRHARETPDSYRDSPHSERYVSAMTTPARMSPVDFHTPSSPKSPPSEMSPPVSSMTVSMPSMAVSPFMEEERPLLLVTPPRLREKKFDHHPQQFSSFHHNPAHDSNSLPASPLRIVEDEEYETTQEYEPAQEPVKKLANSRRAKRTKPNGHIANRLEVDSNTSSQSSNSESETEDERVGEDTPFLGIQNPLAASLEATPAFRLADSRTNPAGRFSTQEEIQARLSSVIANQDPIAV
Sequence of Torsin-1A-interacting protein 2 (Homo sapiens) (Q8NFQ8 whole entry, looked up): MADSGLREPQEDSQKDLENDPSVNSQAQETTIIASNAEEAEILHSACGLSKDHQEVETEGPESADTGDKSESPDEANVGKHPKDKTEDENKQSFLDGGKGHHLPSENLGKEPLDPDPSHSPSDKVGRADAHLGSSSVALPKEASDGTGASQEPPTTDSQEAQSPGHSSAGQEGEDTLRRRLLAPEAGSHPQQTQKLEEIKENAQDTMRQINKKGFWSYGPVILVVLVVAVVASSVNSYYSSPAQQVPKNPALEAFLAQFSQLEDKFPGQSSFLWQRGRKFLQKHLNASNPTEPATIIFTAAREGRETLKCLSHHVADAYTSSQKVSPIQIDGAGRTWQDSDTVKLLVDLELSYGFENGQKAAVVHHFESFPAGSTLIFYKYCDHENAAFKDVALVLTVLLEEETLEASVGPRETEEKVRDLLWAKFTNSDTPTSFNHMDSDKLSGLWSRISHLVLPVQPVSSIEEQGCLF

On to `CCCC[C@H]1OB(O)C[C@H]2C1=C(C)Cn1c(=O)n(-c3ccccc3)c(=O)n12`, for which the composite z-score is -0.396 in assay [1]; 0.383 in [2]; -0.116 in assay [3]; 0.365 in assay [4]; 0.585 in assay [5]; -0.0946 in [6]. Moreover, the composite z-score in assay [7] was 0.129; in assay [9], 0.292; in assay [10], -0.0237; in [11], 0.414; in assay [15], 0.262; in [17], -0.119. For the same compound, the composite z-score in [18] is 0.688; in assay [19], 0.37; in assay [20] it was -0.113. Besides, the z-score in [8] is -0.127 (inactive); in assay [12], 0.585 (inactive); in assay [13], 1.19 (inactive); in [14], 0.261 (inactive); in assay [16], -0.314 (inactive).

As to `[N-]=[N+]=NCc1ccccc1C[C@]1(C(=O)NCc2ccccc2)COC(c2ccc(OCCCO)cc2)=N1`, the composite z-score was 0.0555 in assay [1]; 0.808 in [2]; 0.0111 in [3]; 0.157 in [4]; 0.472 in [5]; 1.17 in assay [6]. Further, the composite z-score is 0.931 in assay [7]; 0.534 in assay [9]; -0.166 in assay [10]; 1.01 in assay [11]; 3.12 in assay [15]; -0.0438 in [17]. Further, the figures for the composite z-score in [18], in [19] and in [20] were 0.0869, -0.146 and -0.0828, respectively. For the same compound, the z-score in [8] is -3.06 (inactive); in assay [12], 1.67 (inactive); in [13], 0.816 (inactive); in [14], 36 (active); in assay [16], 1.21 (inactive).

On to `CO[C@H]1O[C@H](CO)[C@@H](OC(=O)Nc2ccc3c(c2)OCO3)[C@H](OC(=O)Nc2ccc3c(c2)OCO3)[C@H]1OC(=O)Nc1ccc2c(c1)OCO2`, for which the composite z-score in assay [1] was 0.0472; in assay [2] it was -0.235; in [3], 0.0575; in assay [4] it was 0.844; in [5] it was 1.39; in assay [6] it was 1.83. Besides, the composite z-score in assay [7] is 1.25; in assay [9] it was 0.634; in assay [10], -0.0296; in assay [11] it was 1.54; in [15], 3.5; in assay [17], 0.151. Also, the composite z-score in assay [18] is 0.816; in assay [19], 1.03; in assay [20] it was -0.0455. Also, the z-score in assay [8] was 6.05 (inactive); in assay [12] it was 1.68 (inactive); in [13] it was 0.861 (inactive); in assay [14], 3.19 (inactive); in assay [16] it was 0.922 (inactive).

On to `O=C1OCC=C[C@H]2OC34C=CCN(CCN5CCOCC5)C(=O)[C@H]3N(CCCCCCO)C(=O)[C@@H]4[C@@H]12` (stereo not given in full), for which the composite z-score in assay [1] is -0.142; in [2], 0.108; in assay [3] it was -0.0785; in assay [4], 0.0266; in assay [5] it was -0.157; in assay [6], 2.07. Also, the composite z-score in [7] was 1.27; in assay [9], 0.334; in assay [10], -0.364; in assay [11], 0.171; in [15], 2.87; in assay [17] it was -0.0009. The values for the composite z-score in [18], in assay [19] and in assay [20] were 0.0056, -0.0123 and 0.0792, respectively. Besides, the z-score in assay [8] was 1.69 (inactive); in assay [12], -1.4 (inactive); in assay [13], -1.1 (inactive); in assay [14], -0.918 (inactive); in assay [16], -0.608 (inactive).

For `COCCOC(=O)N1C(=O)[C@@]2(c3cc(C#CCCO)ccc31)[C@H](c1ccc(O)cc1)N1[C@H](c3ccccc3)[C@H](c3ccccc3)OC(=O)[C@H]1[C@@H]2C(=O)N1CCCCCCC1`, the composite z-score in [1] was 2.58; in assay [2] it was 1.07; in assay [3], 0.2; in [4], 1.04; in assay [5], 1.33; in assay [6], 0.853. Besides, the composite z-score in assay [7] was found to be 1.14; in [9] it was 2; in assay [10] it was 0.7; in assay [11] it was 1.54; in assay [15] it was 2.86; in assay [17], 0.947. In addition, the composite z-score in assay [18] amounted to 1.29; in [19] it was 0.991; in assay [20], 0.335. The z-score is -0.73 (inactive) in assay [8]; 0.616 (inactive) in [12]; 0.948 (inactive) in assay [13]; 0.563 (inactive) in assay [14]; -0.16 (inactive) in assay [16].

With `CC(=O)n1cc(C(O)C2C=CC3C(=O)N(c4ccccc4)C(=O)C3N2Nc2ccc(C#N)cc2)c2ccccc21` (stereo not given), the composite z-score is -0.0594 in assay [1]; -0.234 in assay [2]; 0.106 in [3]; 0.794 in assay [4]; 1.5 in assay [5]; 1.8 in [6]. Besides, the composite z-score worked out at 1.29 in assay [7]; 0.296 in assay [9]; 0.0373 in [10]; 1.33 in [11]; 3.4 in [15]; 0.401 in assay [17]. The composite z-score was -0.244 in assay [18], 0.48 in assay [19] and -0.0804 in assay [20]. Moreover, the z-score in [8] is 0.471 (inactive); in [12], -0.589 (inactive); in assay [13] it was 1.09 (inactive); in [14], 1.85 (inactive); in assay [16] it was -0.795 (inactive).
